# ± gives the standard deviation.
# Key:
# Conditions in all cases: modulator concentration 10 µM
# [1] = system: RAW-Dual (murine macrophage reporter line); experiment: NF-kB reporter (SEAP) activity fold change vs agonist alone; higher = enhanced NF-kB activity
# Outline: (§1)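 RAW-Dual murine macrophage reporter cells were seeded at 50 000 per well in 384-well plates and pre-incubated 1 hour at 37 °C with compound pin-transferred to 10 μM final. After 1 hour, a PRR agonist was added and cells incubated overnight. Supernatant NF-κB (SEAP, QUANTI-Blue, 620 nm absorbance) and IRF (Lucia luciferase, QUANTI-Luc, luminescence) signals were divided by the mean agonist-only control on the same plate to give fold change. Two replicate plates were averaged, with errors by propagation.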
# [2] = system: RAW-Dual (murine macrophage reporter line); experiment: IRF reporter (Lucia luciferase) activity fold change vs agonist alone; higher = enhanced IRF activity
# Outline: as §1
# [3] = system: RAW-Dual (murine macrophage reporter line); experiment: viability score (confluency relative to resting cells, overnight) (fraction); higher = more viable, active = viable (0.7 or more)
# Outline: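 Overnight exposure to 10 μM final compound was carried out on RAW-Dual macrophages in 384-well plates. IncuCyte software generated two confluency masks over all wells imaged with IncuCyte. The viability score gives confluency in relation to resting cells. A compound met the cutoff if each mask exceeded 70% of resting cells.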
# [4] = agonist: CpG ODN 1826 0.5 ug/mL
Compound,"NF-kB reporter [1, 4]",NF-kB reporter ([1]; agonist: LPS 0.1 ug/mL),NF-kB reporter ([1]; agonist: MPLA […]),IRF reporter ([2]; agonist: 3'3'-cGAMP 10 ug/mL),IRF reporter ([2]; agonist: LPS 0.1 ug/mL),IRF reporter ([2]; agonist: MPLA […]),viability score [3]
O=C(CCCn1nc(-c2ccc(F)cc2)ccc1=O)Nc1cc(Cl)ccc1Cl,1.01 ± 0.16,1.06 ± 0.091,0.989 ± 0.11,1.06 ± 0.066,1.03 ± 0.076,1.11 ± 0.18,1.02 (active)
CCC(=O)Nc1ccc(NC(=O)c2ccco2)c(OC)c1,0.828 ± 0.065,0.831 ± 0.11,1.08 ± 0.12,0.934 ± 0.044,1.32 ± 0.11,1.42 ± 0.18,1.01 (active)
O=c1cc(-c2ccccc2)oc2cc(O)c(O)c(O)c12,1.51 ± 0.5,1.09 ± 0.075,1.2 ± 0.15,0.649 ± 0.034,1 ± 0.15,0.967 ± 0.12,0.992 (active)
O=C(NN=Cc1cccc(Cl)c1Cl)c1cc(O)cc(O)c1,1.02 ± 0.084,0.918 ± 0.092,1.07 ± 0.1,0.934 ± 0.079,1.19 ± 0.22,1.3 ± 0.22,1.04 (active)
CN(C)CCNC(=S)NC(=O)C12CCC3CC(CC(C3)C1)C2,0.978 ± 0.1,1 ± 0.094,0.982 ± 0.062,0.994 ± 0.033,1.5 ± 0.17,1.07 ± 0.068,1.01 (active)
Cc1nc(-c2ccc(S(=O)(=O)NC3CCc4nc(N(C)C)ncc4C3)cc2)co1 (centres undefined),0.877 ± 0.065,1.21 ± 0.1,1.05 ± 0.053,1.14 ± 0.074,1.21 ± 0.091,1.35 ± 0.27,0.919 (active)
CC(C)(C)NCC(O)COc1cccc2c1CCC(=O)N2.Cl (centres undefined),1.14 ± 0.17,1.12 ± 0.25,1.03 ± 0.12,0.941 ± 0.037,1.33 ± 0.26,1.03 ± 0.19,0.995 (active)
COC(=O)C1=CN(CC2CCCO2)C=C(C(=O)OC)C1c1ccc(OC)cc1 (centres undefined),1.1 ± 0.063,1.04 ± 0.079,1.09 ± 0.036,0.913 ± 0.037,0.993 ± 0.057,1.04 ± 0.1,0.993 (active)
CCC(C)(C)C(=O)Nc1ccc(C(C)=O)cc1,0.962 ± 0.076,1.03 ± 0.068,0.953 ± 0.045,0.909 ± 0.13,1.02 ± 0.14,1.11 ± 0.22,1 (active)
CC1(C)COC(=O)C1=NNc1ccc([N+](=O)[O-])cc1,1.02 ± 0.1,1.09 ± 0.073,1.03 ± 0.039,1.03 ± 0.21,1.05 ± 0.13,1.18 ± 0.1,0.998 (active)
CN(C)CCC=C1c2ccccc2Sc2ccc(Cl)cc21.Cl,0.333 ± 0.095,0.862 ± 0.052,1.12 ± 0.13,0.412 ± 0.046,1.39 ± 0.18,1.69 ± 0.16,0.547 (inactive)
Cl.OC(CC#CCN1CCCC1)(c1ccccc1)c1ccccc1,0.726 ± 0.13,1.08 ± 0.086,0.967 ± 0.074,0.748 ± 0.019,1.28 ± 0.15,1.42 ± 0.17,0.597 (inactive)
CCCCc1oc2ccccc2c1C(=O)c1cc(I)c(OCCN(CC)CC)c(I)c1 [Prestw-409],0.41 ± 0.08,0.977 ± 0.075,1.15 ± 0.11,0.574 ± 0.025,1.32 ± 0.2,1.51 ± 0.29,1.04 (active)
CC(C)=CCCC(C)=CC=NNC(=S)Nc1ccc(C)cc1,0.855 ± 0.049,1.12 ± 0.075,1.02 ± 0.065,0.256 ± 0.019,1.55 ± 0.19,1.5 ± 0.18,0.997 (active)
O=C(O)CSc1nnc(Br)n1-c1ccc(C2CC2)c2ccccc12,1.08 ± 0.15,0.924 ± 0.32,0.899 ± 0.05,0.624 ± 0.15,1.35 ± 0.31,1.28 ± 0.1,1 (active)
CCCc1nc(C(C)(C)O)c(C(=O)OCc2oc(=O)oc2C)n1Cc1ccc(-c2ccccc2-c2nnn[nH]2)cc1 [Prestw-1190],1.09 ± 0.18,1.15 ± 0.2,1 ± 0.15,0.916 ± 0.036,0.987 ± 0.094,1.14 ± 0.15,1 (active)
CCCC(CCC)C(=O)O,1.05 ± 0.099,1.01 ± 0.16,0.99 ± 0.045,0.957 ± 0.079,0.965 ± 0.032,0.897 ± 0.094,0.992 (active)
NC(=NOC(=O)C(c1ccccc1)C1CCCC1)c1ccccn1 (centres undefined),0.796 ± 0.062,0.857 ± 0.055,1.06 ± 0.1,0.613 ± 0.042,1.38 ± 0.083,1.62 ± 0.15,0.982 (active)
Cc1ccc(-n2nc(C(C)(C)C)cc2NC(=O)Nc2ccc(OCCN3CCOCC3)c3ccccc23)cc1,0.68 ± 0.13,0.658 ± 0.052,0.784 ± 0.077,1.19 ± 0.058,0.741 ± 0.14,0.844 ± 0.1,1.02 (active)

Compound,"NF-kB reporter [1, 4]",NF-kB reporter ([1]; agonist: LPS 0.1 ug/mL),NF-kB reporter ([1]; agonist: MPLA […]),IRF reporter ([2]; agonist: 3'3'-cGAMP 10 ug/mL),IRF reporter ([2]; agonist: LPS 0.1 ug/mL),IRF reporter ([2]; agonist: MPLA […]),viability score [3]
O=C(c1ccc(Cl)cc1)c1ccc(N2CCOCC2)c([N+](=O)[O-])c1,0.696 ± 0.061,1.04 ± 0.08,0.735 ± 0.044,1.11 ± 0.027,1.62 ± 0.24,1.41 ± 0.24,1 (active)
CC1CC(C)CN(C(=O)CSc2nnc(Cc3ccccc3)o2)C1 (centres undefined),0.917 ± 0.048,1.06 ± 0.091,0.879 ± 0.11,1.01 ± 0.071,0.944 ± 0.093,0.858 ± 0.34,0.981 (active)
CCn1nc(C)c(S(=O)(=O)N2CC3CC2CS3)c1C (centres undefined),0.892 ± 0.039,0.936 ± 0.075,0.959 ± 0.051,1.04 ± 0.055,1.17 ± 0.23,1.29 ± 0.41,0.988 (active)
COc1ccc(C=CC(=O)Nc2sc(C(=O)OC(C)C)c(C)c2C(N)=O)cc1,0.846 ± 0.076,0.798 ± 0.045,0.958 ± 0.086,0.949 ± 0.043,1.44 ± 0.092,1.57 ± 0.17,1 (active)
COC(=O)NN=Cc1cccs1,1.04 ± 0.19,1.05 ± 0.084,0.974 ± 0.11,0.987 ± 0.031,1 ± 0.096,1.22 ± 0.21,0.997 (active)
Cc1n[nH]c(C)c1S(=O)(=O)N1CCCN(C(=O)Cc2ccccc2Cl)CC1,1.03 ± 0.051,1.14 ± 0.11,1 ± 0.18,1.05 ± 0.053,1.21 ± 0.074,1.26 ± 0.11,0.979 (active)
COCC(=O)N1CCC2(CC1)NC(=O)N(Cc1ccc(Cl)cc1)C2=O,0.764 ± 0.18,1.05 ± 0.075,1.05 ± 0.091,0.995 ± 0.05,1.02 ± 0.12,1.15 ± 0.28,1 (active)
CCN(CCO)CCCOc1ccc2c(Nc3cc(CC(=O)Nc4cccc(F)c4)n[nH]3)ncnc2c1,0.703 ± 0.17,0.902 ± 0.23,0.893 ± 0.098,0.982 ± 0.03,1.25 ± 0.25,1.18 ± 0.12,0.951 (active)
C=CCNC1=C2C[C@@H](C)C[C@H](OC)[C@H](O)[C@@H](C)/C=C(\C)[C@H](OC(N)=O)[C@@H](OC)/C=C\C=C(/C)C(=O)NC(=CC1=O)C2=O,0.174 ± 0.0095,0.215 ± 0.021,0.413 ± 0.042,1.63 ± 0.15,3.81 ± 0.34,3.4 ± 0.71,0.493 (inactive)
CCOC(=O)C(Oc1ccc2c(c1)oc(=O)c1cc(OC)ccc12)c1ccccc1 (centres undefined),1.04 ± 0.062,0.998 ± 0.13,0.929 ± 0.025,0.977 ± 0.04,1.02 ± 0.089,1.11 ± 0.21,1 (active)
Cc1sc2ncnc(Nc3ccc(F)cc3)c2c1C,0.813 ± 0.035,0.948 ± 0.11,1.22 ± 0.071,0.739 ± 0.034,0.935 ± 0.19,1.07 ± 0.27,0.981 (active)
O=C(NCCN1CCOCC1)c1cc2nc(-c3ccccc3)cc(C(F)(F)F)n2n1,0.898 ± 0.078,1.06 ± 0.091,0.933 ± 0.061,0.607 ± 0.033,1.09 ± 0.098,1.01 ± 0.09,1 (active)
CC(C(=O)O)c1ccc2c(c1)CC(=O)c1ccccc1S2 (centres undefined),1.19 ± 0.18,1.19 ± 0.43,0.977 ± 0.06,1.03 ± 0.032,1.26 ± 0.42,1.22 ± 0.13,0.988 (active)
O=C(NN=Cc1c(O)ccc2ccccc12)c1ccncc1,2.37 ± 0.19,1.3 ± 0.086,1.48 ± 0.052,0.75 ± 0.11,1.26 ± 0.1,1.21 ± 0.2,0.965 (active)
O=C(Oc1ccc2oc(=O)sc2c1)c1ccccc1,0.969 ± 0.2,0.917 ± 0.091,0.862 ± 0.1,0.325 ± 0.017,1.26 ± 0.13,1.36 ± 0.22,0.632 (inactive)
COC(=O)c1cc(Br)ccc1NC(=O)c1ccccc1,1.07 ± 0.17,1.02 ± 0.17,1.03 ± 0.18,1.12 ± 0.045,1.24 ± 0.18,1.19 ± 0.21,0.99 (active)
O=C(/C=C/c1cccc(S(=O)(=O)Nc2ccccc2)c1)NO,2.21 ± 0.11,1.73 ± 0.14,2.67 ± 0.12,0.0696 ± 0.0082,0.285 ± 0.017,0.404 ± 0.12,0.0713 (inactive)
c1ccc(C2=Nc3ccccc3N=C(c3ccccc3)c3ccccc32)cc1,0.676 ± 0.039,1.18 ± 0.13,1.08 ± 0.066,0.914 ± 0.036,1.2 ± 0.1,1.01 ± 0.096,0.979 (active)

# — the supplement of paper PMC10646978
